This note sets out measurements from PMC5540273 (PLoS ONE, 2017).

What all share (details): concentration: 1 μM, replicates: in singlicate; n = 1
For assay [1], the system named is T1, PKAC-alpha.
T1 construct: gene PRKACA

The subject of assay [2] is T2, PKAC-beta.
T2 construct: gene PRKACB

In assay [3] the test system is PKMYT1.
In assay [4] the test system is PKN1.
For assay [5], the system named is PKN2.
Assay [6] deals with PLK1.
In assay [7] the test system is PLK2.
In assay [8] the test system is PLK3.
The subject of assay [9] is PLK4.
Assay [10] concerns PRKCD.
Assay [11] relates to PRKCE.
Assay [12] deals with PRKCH.
In assay [13] the test system is PRKCI.
The test system of assay [14] is PRKCQ.
In assay [15] the test system is PRKD1.
Assay [16] has as its system PRKD2.
Assay [17] deals with PRKD3.
Assay [18] concerns PRKG1.
In assay [19] the test system is PRKG2.
In assay [20] the test system is T3, PRKR.
T3 construct: gene EIF2AK2

SMILES strings stand for the structures.
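Also: KINOMEscan kinase panel screen.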

With `CCC(=O)c1c(-c2ccccc2)c2cc(Cl)ccc2c(=O)n1Cc1cc(S(C)(=O)=O)n(CC(F)F)n1`, the “%Inh” value in assay [1], in [2], in assay [3], in [4], in assay [5] and in assay [6] was 0% in each case. Moreover, the “%Inh” value in [7] was determined as 24%; in assay [8], 13%; in [9] it was 0%; in assay [10], 9%; in assay [11] it was 0%; in assay [12], 6%. The “%Inh” value turned out to be 0% in [13]; 8% in [14]; 0% in assay [15]; 0% in [16]; 0% in [17]; 0% in assay [18]. The “%Inh” value in assay [19] and in assay [20] was 0% each time.

Turning to `O=C(NCCNc1ccnc(Nc2ccc(F)cc2)n1)Nc1ccc2c(c1)OCO2` [GSK1379882], the “%Inh” value is recorded as 0% in assay [1]; 0% in assay [2]; 0% in assay [3]; 23% in assay [4]; 0% in assay [5]; 4% in [6]. In addition, the “%Inh” value in assay [7] stood at 0%; in [8], 0%; in [9], 4%; in [10] it was 0%; in [11], 13%; in [12] it was 16%. In addition, the “%Inh” value in [13] was 0%; in [14], 3%; in [15] it was 0%; in [16], 7%; in assay [17], 0%; in [18] it was 0%. In addition, the results for the “%Inh” value in assay [19] and in assay [20] were 0% and 9%, respectively.

For the compound `COc1ccc(Nc2nccc(N3CCC(NS(=O)(=O)c4ccc(NC(C)=O)cc4)C3)n2)cc1` (stereo not shown) [GSK1379729], the “%Inh” value in assay [1] is 6%; in assay [2], 0%; in [3], 12%; in assay [4], 37%; in assay [5], 2%; in [6], 12%. Further, the “%Inh” value is 0% in [7]; 0% in assay [8]; 8% in [9]; 0% in assay [10]; 22% in [11]; 22% in [12]. The “%Inh” value in [13] is 22%; in assay [14] it was 10%; in assay [15] it was 25%; in assay [16], 0%; in [17], 41%; in assay [18], 12%. Moreover, the “%Inh” value in assay [19] and in assay [20] was 0% each time.

Take `Cc1nnc(-c2ccc(C)c(-c3ccc(C(=O)O)cc3)c2)o1` [GW608005]: the “%Inh” value in [1] is on record as 0%; in [2], 0%; in [3] it was 0%; in [4], 28%; in [5], 0%; in assay [6], 0%. Moreover, the “%Inh” value in assay [7], in [8], in assay [9], in [10], in [11] and in assay [12] was 0% each time. Besides, the “%Inh” value in assay [13] is 0%; in assay [14], 5%; in assay [15] it was 0%; in assay [16] it was 0%; in assay [17], 19%; in assay [18] it was 0%. The “%Inh” value in assay [19] and in [20] was 0% each time.

As for `COC(=O)c1c(-c2ccccc2)c2cc(C)ccc2c(=O)n1Cc1ccccc1`, the “%Inh” value in assay [1] was 0%; in assay [2] it was 0%; in assay [3], 13%; in assay [4], 0%; in [5], 0%; in assay [6] it was 0%. The “%Inh” value in assay [7] amounted to 0%; in [8] it was 0%; in assay [9], 0%; in assay [10] it was 3%; in assay [11], 0%; in [12] it was 0%. The “%Inh” value was 0% in assay [13]; 36% in [14]; 0% in assay [15]; 8% in [16]; 0% in assay [17]; 0% in assay [18]. Further, the “%Inh” value in [19] and in assay [20] was 0% throughout.

Take `CCn1c(-c2nonc2N)nc2ccccc21` [SB-693162/GW549034]: the “%Inh” value in assay [1] worked out at 0%; in assay [2], 0%; in [3], 0%; in [4], 0%; in assay [5] it was 0%; in assay [6], 62%. In addition, the “%Inh” value was found to be 21% in [7]; 34% in assay [8]; 30% in assay [9]; 0% in [10]; 44% in assay [11]; 17% in [12]. The “%Inh” value in [13] is 31%; in [14], 16%; in assay [15], 0%; in assay [16], 3%; in assay [17], 0%; in [18], 0%. Moreover, the results for the “%Inh” value in assay [19] and in assay [20] were 67% and 0%, respectively.

Turning to `COc1cc2nccc(Nc3cccc(Oc4ccccc4)c3)c2cc1OC.Cl` [GW284543], the “%Inh” value in assay [1] is listed as 0%; in assay [2] it was 10%; in assay [3], 0%; in [4], 0%; in assay [5], 0%; in [6], 0%. Besides, the “%Inh” value in [7] was found to be 0%; in assay [8] it was 0%; in assay [9], 0%; in assay [10], 5%; in assay [11], 0%; in assay [12], 0%. The “%Inh” value stood at 18% in assay [13]; 1% in [14]; 0% in assay [15]; 0% in [16]; 31% in assay [17]; 3% in assay [18]. Further, the “%Inh” value in assay [19] and in assay [20] was 0% each time.

In the case of `Cc1nnc(-c2ccc3ncn(-c4ccc(S(C)=O)cc4)c3c2)o1` (stereo not shown), the “%Inh” value was 12% in [1]; 0% in [2]; 0% in [3]; 0% in assay [4]; 0% in [5]; 0% in assay [6]. Also, the “%Inh” value in [7] was 0%; in [8] it was 9%; in [9], 14%; in assay [10], 0%; in [11] it was 3%; in assay [12], 4%. Besides, the “%Inh” value in [13] was determined as 0%; in assay [14], 3%; in [15], 0%; in [16], 35%; in assay [17], 0%; in assay [18] it was 0%. Also, the figures for the “%Inh” value in assay [19] and in [20] were 13% and 0%, respectively.

As for `COc1cc(Nc2nccc(N3CCC(NC(=O)C4COc5ccccc5O4)C3)n2)cc(OC)c1OC` (stereo not shown) [GSK1379761], the “%Inh” value came out at 4% in assay [1]; 0% in assay [2]; 5% in assay [3]; 0% in assay [4]; 7% in assay [5]; 13% in [6]. For the same compound, the “%Inh” value in assay [7] was 0%; in assay [8], 0%; in [9] it was 9%; in assay [10] it was 18%; in assay [11], 3%; in assay [12], 4%. The “%Inh” value is reported as 0% in assay [13]; 0% in assay [14]; 0% in assay [15]; 10% in [16]; 0% in assay [17]; 0% in assay [18]. Also, the “%Inh” value is 3% in assay [19] and 13% in assay [20].

With `Nc1ncnc2c1ncn2-c1ccc(Cl)cc1` [AH2635], the “%Inh” value in assay [1], in assay [2], in assay [3], in assay [4], in [5] and in assay [6] was 0% throughout. Moreover, the “%Inh” value came to 0% in [7]; 0% in [8]; 0% in [9]; 3% in assay [10]; 0% in assay [11]; 0% in [12]. Also, the “%Inh” value worked out at 6% in assay [13]; 0% in [14]; 0% in assay [15]; 0% in [16]; 0% in assay [17]; 2% in assay [18]. In addition, the “%Inh” value in assay [19] and in assay [20] was 0% in each case.

Consider `CCC(=O)c1c(-c2ccccc2)c2cc(Cl)ccc2c(=O)n1Cc1cc(S(C)(=O)=O)n(CCC(C)(C)O)n1`, for which the “%Inh” value in assay [1], in assay [2], in assay [3], in assay [4], in assay [5] and in assay [6] was 0% throughout. For the same compound, the “%Inh” value in assay [7] was 0%; in [8] it was 8%; in [9] it was 24%; in [10], 0%; in [11], 0%; in assay [12], 3%. In addition, the “%Inh” value in assay [13] is listed as 23%; in [14], 37%; in assay [15], 1%; in assay [16] it was 4%; in assay [17], 0%; in assay [18], 0%. Besides, the “%Inh” value in assay [19] came to 21%; in assay [20], 0%.
